Measurements reported in ChEMBL document CHEMBL4513216, “Probing the Open Global Health Chemical Diversity Library for Multistage-Active Starting Points for Next-Generation Antimalarials” (ACS Infect Dis, 2020).
About 8,600 (12%) of roughly 69,000 compounds showed an effect of 50% or more. The sample as a whole holds a higher share of strong results than the screen did.

What follows are compounds tested on Plasmodium berghei (assay: Screen against P. berghei liver stage (PbLuc), transformed with Luciferase, at 10uM). Settings: tested at 10 uM.
Format: functional, HepG2

SMILES	INHIBITION
Cc1cnccc1-c1cc(NCCO)nc2[nH]ccc12	58%
Clc1ccc(C2NCCc3cc4c(cc32)OCCO4)cc1 (stereo not given)	45.6%
Cc1ccc(CN2C(=O)OCC2CO)c2ccccc12 (stereo not given)	40.3%
Fc1ccc(-c2cnc(CN3CCn4c(nnc4C4CC4)C3)o2)cc1	21.8%
CN(C)C(=O)c1cccnc1N1CCOC(c2ccc(Cl)cc2)C1 (stereo not given)	55%
CS(=O)(=O)CCNC(=O)Nc1ccc(Cl)cc1-n1cccc1	35.4%
Cn1cc(N2C(=O)CC[C@@H]3[C@H]2CCN3C(=O)c2cscn2)cn1	52%
COc1cc(C)ccc1C(=O)N1C[C@@H](CN(C)CCO)[C@@H](CO)C1	-1.38%
Cc1cc(C)n(CC2CCCN2C(=O)c2cnc3n[nH]c(C)c3c2)n1 (stereo not given)	13.6%
Cc1ccc(NC(=O)Nc2cnc(N3CCN(C)CC3)nc2)cc1	37.4%
CCOc1c(CNC2CSCCSC2)cccc1OC	24.9%
O=C(Cc1ccccc1)N1CCC2(CC1)COCCN2CC1CC1	6.6%
Cc1[nH]c2c(C)ccc(C)c2c1CC(=O)NCC(O)c1cccnc1 (stereo not given)	76.5%
CC(C)(C)NC(=O)CNc1ncc(Br)cn1	28.8%
CNC1CCN(C2CCN(c3ccc(-c4ccco4)cc3)CC2)CC1	49%
COCC(=O)N1C[C@H]2CN(Cc3cccc(F)c3)C(=O)[C@H]2C1	50.9%
COCc1ncc(CN2CCC(Oc3ccc(OC)cc3)CC2)cn1	56%
CC(C)CCc1cc(C(=O)O)nc2[nH]c(=O)[nH]c(=O)c12	2.29%
CC(C)(C)CNCC1(O)CCCN(Cc2ccccc2F)C1=O (stereo not given)	7.17%
COC(=O)c1ccc(OC)c(OC23CCCN(CC2)C3)c1 (stereo not given)	-9.76%
CCn1cnnc1C1CCN(C(=O)c2cc3c(s2)CCOC3)CC1	-9.37%
Cc1nsc(N2CCN(C(=O)Nc3cccc(C#N)c3)CC2)n1	37.2%

SMILES	INHIBITION
COc1ccc2c(c1)CC(NCc1cccc(CO)c1)CC2 (stereo not given)	47.1%
COCC(=O)N1CC[C@]2(O)CCN(Cc3ccsc3)C[C@@H]2C1	10.5%
CC(C)CN(CC(O)c1ccc(F)cc1)C(=O)c1csnn1 (stereo not given)	-3.48%
Cn1nc(C(=O)NC2CC2)cc1NC(=O)C1CC1	75.3%
CN(C)c1ncnc2c1CCN(C(=O)c1cccnc1)CC2	20.6%
c1ccc(OCCNC2CCCN(Cc3noc(C4CC4)n3)C2)cc1 (stereo not given)	-52.5%
CSCCC(=O)N1CCN(CC(C)O)CC1 (stereo not given)	68.2%
CC(=O)N1CCCCC1c1nc2c(c(NC3CCCC3)n1)CN(C)CC2 (stereo not given)	38.2%
CN1C2(CCN(Cc3ccc(F)cc3)C2)c2ccccc2S1(=O)=O (stereo not given)	16.9%
CNC(=O)c1c[nH]nc1C1CCCN1c1ncccn1 (stereo not given)	23.9%
COc1nn(C)cc1C(=O)NCC1(O)CCc2ccccc2C1 (stereo not given)	36.5%
Cc1nc(CNC(=O)NCc2cccnc2N(C)C)cs1	-27.8%
COc1cc(N2CCN(Cc3ccsc3)C(CCO)C2)nc(N)n1 (stereo not given)	23.3%
COc1ccc2nc(C)c(C(=O)NCCN3CCS(=O)(=O)CC3)cc2c1	46.9%
COCC1(CNC(=O)Nc2cc(F)ccc2OC)CCCC1	51.4%
O=C(N1CCCO1)[C@@]12CCO[C@@H]1CCN(Cc1cccs1)C2	40.1%
O=C(Cc1ccccc1)N1CCn2cc(Cn3cncn3)nc2C1	-28.7%
COc1coc(CN2CCCC3(CCC(=O)N(CC4CC4)C3)C2)cc1=O (stereo not given)	33.2%
CN(Cc1cnn(C)c1)C(=O)NC1CCN(c2ncccn2)CC1	3.04%
CCOCCC(=O)Nc1cc(C(N)=O)ccc1N1CCCC(C)C1 (stereo not given)	73%
CC1(C(N)=O)CCCN(c2cnccn2)C1 (stereo not given)	53.2%
Cc1cc(NC(=O)CCNC(C)(C)c2nc(C)c(C)s2)no1	53.8%

SMILES	INHIBITION
Cc1ccc2c(n1)N(Cc1cccnc1)CCN(Cc1cnn(C)c1)C2	30.5%
CCOCC1CN(Cc2cnn(C)c2)Cc2nn(C)cc21 (stereo not given)	18.2%
CC(C(=O)NC1CCCCC1)N1CCc2[nH]nc(C(F)(F)F)c2C1 (stereo not given)	-41.7%
CSc1nccc(NCc2cc3n(n2)CCCN(C(=O)C2CCC2)C3)n1	15.9%
Cc1nc(N2CCC(CC(=O)N3CCCC3)CC2)c2cnn(C)c2n1	31.2%
O=C(NCCN1CCCC1)c1cc2c(s1)CCN2C(=O)c1ccccc1	-28%
CS(=O)(=O)N[C@@H]1CN(Cc2ccco2)C[C@@H]2CCCO[C@@H]21	5.96%
CC(C)NC(=O)N1CCCn2cnc(CO)c2C1	-3.77%
Cn1c(CN2CCOC[C@H]2c2nc(C(C)(C)C)co2)nc2ccccc21	52%
Cn1cccc1CNCC1CCCn2cc(C(C)(C)C)nc21 (stereo not given)	22.3%
O=C(c1cnccn1)N1CC2(CCN(Cc3ccsc3)C2)C1	23.3%
Cc1cc(C)n(CC(=O)N2CCC(c3cc4cccnc4[nH]3)CC2)n1	1.62%
O=S(=O)(c1ccccc1)N1CCC2(CCCN2Cc2ccc(Cl)cc2)C1 (stereo not given)	91.7%
CC1CN(C(=O)CN(Cc2ccccc2)C2CC2)CCO1 (stereo not given)	15.6%
CNc1nc(CNC(=O)Nc2ccccc2OC(C)C)cs1	32.3%
CC(C)C1CN(C(=O)c2ccc(C(N)=O)cc2)CCS1 (stereo not given)	0.139%
O=C1CCCN1Cc1nnc(SCc2ccc3c(c2)CCC3)o1	13.2%
COc1cc(CN2CCCC[C@]3(C)NC(=O)CC[C@H]23)ccc1F	23.9%
CN(C(=O)CC1=CCCCC1)C1CCCN(C2Cc3ccccc3C2)C1 (stereo not given)	28.3%
Cc1cc(C(=O)N2CC[C@@H](O)[C@@H]2Cc2ccccc2)no1	2.58%
c1ccc(O[C@H]2CO[C@@]3(CCCN(Cc4nccs4)C3)C2)nc1	49.7%
CCN(CC)CCCC(C)NC(=O)c1cccnc1-n1cccn1 (stereo not given)	-7.13%

SMILES	INHIBITION
COc1ccccc1C1SCC(=O)Nc2c1c(=O)[nH]n2C1CCCCC1 (stereo not given)	-2.39%
CC(C)CN1C[C@@H]2C[C@H](C(=O)NC3CCC3)[C@H](C1)O2	31.5%
Cc1cc(CN2C[C@@H]3COC[C@H](C(=O)N4CCCCO4)[C@@H]3C2)no1	21.8%
Cc1nn(C)c(C)c1C1CCCN1C(=O)c1ccc(C(N)=O)cn1 (stereo not given)	9.555%
Cc1cc(NC(=O)Cn2ncc(Br)c2C)no1	15.9%
Cc1ccc(N2CCCC(NCc3ccc(Cl)o3)C2)nn1 (stereo not given)	-12.1%
CN(CCc1cnn(C)c1)C(=O)Cn1c(=O)[nH]c2ccccc21	27%
COc1ccccc1CC1CCCN(CC(=O)NC2CC2)C1 (stereo not given)	-25.9%
CCN(CC)C(=O)CN(C)Cc1nc2c(cnn2C)c(=O)[nH]1	37.2%
CN(Cc1cnn(C)c1)C(CO)c1cccc(Br)c1 (stereo not given)	49%
COc1ncc(-c2nccn2-c2ccccc2CN2CCOCC2)cn1	32.3%
CC(C)(C)c1cc(NC(=O)CNC2CCc3ncnn3C2)on1 (stereo not given)	48.4%
O=C(Cc1ccsc1)N1CCOC(c2nc(-c3ncccn3)no2)C1 (stereo not given)	21.9%
O=S(=O)(NC[C@]12COC[C@H]1CN(c1ncc(F)cn1)C2)C1CC1	-15.6%
Cc1cnc(C)c(Oc2ccc(CN3CCCC3)cc2Cl)n1	89.4%
Cc1ccc(-c2csc(N)c2C#N)c(C)c1	40.9%
CCN(C(=O)CN1CCCC1c1ccc(OC)cc1)c1ccccc1 (stereo not given)	-47.9%
CN(C)CC1CN(Cc2cccc(C#N)c2)Cc2nccn2C1 (stereo not given)	-62.8%
CC(C)Nc1nc(O)cc(C2CC(=O)N(Cc3ccccn3)C2)n1 (stereo not given)	-23.8%
Cn1cccc1C(=O)N1C[C@@H]2CC[C@H]1CN(Cc1cscn1)C2	-9.39%
Cc1cccc2[nH]c(C3CCCN3Cc3ccc(CO)o3)nc12 (stereo not given)	-59.5%
Cc1nc(-c2ccc(Cl)cc2)n(CC(=O)NC(C)C)c(=O)c1CCO	61.4%

SMILES	INHIBITION
Cc1cnn(CCC(=O)N(CC2CN(C)CCO2)c2nccs2)c1 (stereo not given)	-31.6%
CS(=O)(=O)N1C[C@H]2CN(CC3CC3)C(=O)[C@H]2C1	85.2%
COCCNc1nc(-c2ccc(S(=O)(=O)N3CCCCCC3)cc2)cs1	62.8%
COc1ccc(CN2CCCCCC2c2cccs2)c(O)c1 (stereo not given)	4.35%
COCCN(Cc1cnn(C)c1)c1nc(C)nc2sccc12	-39.2%
CCS(=O)(=O)NCc1cc(Br)c(OC)c(OC)c1	51.3%
CN(C)Cc1ccnc(C2CN(CCc3ccccc3)CCO2)n1 (stereo not given)	17.4%
Cn1ccc2c(C(=O)NCCCN3CCOCC3)cccc21	22.2%
CSc1nc2ncc3c(=O)n(CCN4CCCCC4)ccc3n2n1	51%
Cc1cc(Br)cnc1N(C)CC1CCOC1 (stereo not given)	23.6%
CCS(=O)(=O)N[C@@H]1CN(Cc2cc(C)on2)C[C@@H]2CCCO[C@@H]21	21%
CCn1ccnc1-c1nccn1-c1ccccc1CN1CCOCC1	58.3%
O=C(O)[C@@H]1CN(C(=O)c2ccc(Cl)cc2)C[C@H]1c1cccc(F)c1	13.3%
CN(C)c1cnn(CC(=O)N2CCN(Cc3cccs3)CC2)c(=O)c1	65.7%
CC(C(=O)N1CCCCC1)N1CCN(c2ncc(Cl)cn2)CC1 (stereo not given)	-15%
CCN(C(=O)CCCOC)C(c1ccc(Cl)cc1)c1ccccn1 (stereo not given)	31%
CC(NCc1cc2cc(F)ccc2o1)c1nnc2n1CCCC2 (stereo not given)	35%
CCCOC1CCCN(c2ncnc3c2CCN(C(=O)C2CC2)C3)C1 (stereo not given)	49.9%
CCCn1nc2c(cc1=O)CN(Cc1nc(C)c3ccccc3n1)CC2	34.6%
O=C(NC1COC2(CCN(Cc3cccs3)CC2)C1)c1ccccn1 (stereo not given)	20.9%
CC1(C)CC(n2cc3nc(N4CCOCC4)[nH]cc-3c2=O)CC(C)(C)N1	60.1%
CCO[C@H]1C[C@@H](O)C12CCN(C1Cc3ccccc3C1)CC2	50.3%
